From PubChem BioAssay AID434970 (Sanford-Burnham Center for Chemical Genomics, 2010) come the findings set out here.

Hit rate of the full screen: of about 11,000 compounds, about 310 (2.8%) were called active. No stated cut-off is given here; in the data, active means activity change below about -85%; inactive means the rest. The full list was thinned out, with actives kept by preference.

The experiment has as its system intestinal alkaline phosphatase [Mus musculus]. Kind of experiment: activators of mouse IAP, confirmation, biochemical, luminescence, single concentration (AID 434970). The following applies: purified mouse IAP, CDP-Star luminescence, 30 min, at 10 µM; activation factor: measured here: IAP activation factor, stronger effect = higher value; activity change, negative = activation: stronger effect = lower value.
For `Cc1ccc(NC(=O)C2CCN(S(=O)(=O)c3ccc(N4CCCC4=O)cc3)CC2)cc1Cl`, the activation factor was 1.79 and the activity change, negative = activation is -79.3% (inactive).
On to `CCn1c2ccccc2c2cc(NC(=O)C3CCN(S(=O)(=O)c4cccs4)CC3)ccc21`, for which the activation factor was found to be 1.53 and the activity change, negative = activation is -52.7% (inactive).
The matching figures for `CC[C@]12c3[nH]c4cc(-c5ccco5)ccc4c3CCN1C(=O)[C@@H](CC(=O)NC(C)(C)C)C[C@@H]2C(=O)N1CCN(C(=O)C2CC2)CC1`: 0.984 and 1.6% (inactive).
The matching figures for `OC[C@@H]1[C@@H](c2ccccc2)C(c2ccc(F)cc2)=NN1c1ccccc1`: 1.65 and -64.5% (inactive).
`COc1ccc(NC(=O)NC[C@@H]2CC[C@@H](Cc3ccc(-c4ccccc4)cc3)O2)cc1`: the activation factor turned out to be 2.82 and the activity change, negative = activation is -182% (active).
With `COc1cccc(NC(=O)NC2CCCc3ccccc32)c1` (configuration not stated), the activation factor stood at 2.74 and the activity change, negative = activation was -174% (active).
`CCCCN1CCc2c([nH]c3c(C)cccc23)C1=O`: the activation factor was determined as 1.06 and the activity change, negative = activation was -6.35% (inactive).
In the case of `CCC(C)NCCOCCOc1ccc(F)cc1` (configuration not stated), the activation factor was 1.03 and the activity change, negative = activation is -3.25% (inactive).
Regarding `Cc1onc(-c2ccccc2Cl)c1C(=O)OCC(=O)N1CCCc2ccccc21`, the activation factor was 1.02 and the activity change, negative = activation was -2.05% (inactive).
As for `O=C(Cc1c[nH]c2ccccc12)Nc1nc2ccccc2[nH]1`, the activation factor was 0.845 and the activity change, negative = activation is 15.5% (inactive).
The matching figures for `COc1ccc(NC(=O)NC23CC4(C)CC(C)(CC(C)(C4)C2)C3)cc1OC`: 1.65 and -64.8% (inactive).
Regarding `COc1ccc(CN2C3CCCC2CC(NC(=O)Nc2cccc(C)c2)C3)cc1` (configuration not stated), the activation factor amounted to 10.5 and the activity change, negative = activation was -954% (active).
With `COc1cc2c3c(c1)C1(C(=O)N3C(C)(C)C=C2C)C(C#N)=C(N)Oc2cc(O)ccc21` (configuration not stated), the activation factor was 1 and the activity change, negative = activation was -0.3% (inactive).
For the compound `Cc1cccc(CCNC(=O)CCc2c(C)nc3ncnn3c2C)c1`, the activation factor stood at 0.906 and the activity change, negative = activation is 9.35% (inactive).
For `COc1ccc(C(=O)CSc2nnnn2Cc2ccccc2)cc1`, the activation factor came to 0.953 and the activity change, negative = activation was 4.7% (inactive).
Regarding `COCCn1c(-c2cc(OC)c(OC)c(OC)c2)nc2oc3ccccc3c(=O)c2c1=O`, the activation factor stood at 0.931 and the activity change, negative = activation was 6.9% (inactive).
Regarding `Cc1ccc(NC(=O)C2CC(=O)n3c(nc4ccccc43)N2)cc1C` (configuration not stated), the activation factor was determined as 2.2 and the activity change, negative = activation is -120% (active).
In the case of `Cc1csc(C(=O)O)c1-n1cccc1`, the activation factor was 0.908 and the activity change, negative = activation is 9.2% (inactive).
`COc1ccc(NC(=O)C(=O)NCCN2CCN(C(=O)C(c3ccccc3)c3ccccc3)CC2)cc1`: the activation factor was 1.05 and the activity change, negative = activation is -5.05% (inactive).
`CCOC(=O)c1ccc(-n2c(C)nc3c(cnn3-c3ccc(Cl)cc3)c2=O)cc1`: the activation factor is 0.964 and the activity change, negative = activation was 3.55% (inactive).
As to `S=C(NCc1ccccc1)NCc1ccc(CNC(=S)NCc2ccccc2)cc1`, the activation factor was 1.39 and the activity change, negative = activation is -39.4% (inactive).
With `O=C(CCc1nc2ccccc2c(=O)[nH]1)NC1CCN(Cc2ccccc2)CC1`, the activation factor came out at 0.905 and the activity change, negative = activation is 9.55% (inactive).
As for `Cc1cc(C)cc(NC(=O)NC2CCN(CC(=O)Nc3cccc(Cl)c3C)CC2)c1`, the activation factor amounted to 1.68 and the activity change, negative = activation was -68.1% (inactive).
As to `Cc1cccc(NC(=O)NC(C)CCc2ccccc2)c1` (configuration not stated), the activation factor worked out at 2.83 and the activity change, negative = activation is -183% (active).
For `C#CCOCCOCCOCCNc1nc(N2CCN(C(=O)CCCCCCCCCCNC(=O)[C@H]([C@@H](C)CC)n3cc(CCCCN=C(N)N)nn3)CC2)nc(N2CCN(C(=O)CCCCCCCCCCNC(=O)[C@H]([C@@H](C)CC)n3cc(CCCCN=C(N)N)nn3)CC2)n1`, the activation factor is 22.7 and the activity change, negative = activation is -2170% (active).
The like results for `CCOC(=O)c1c(-c2ccccc2)oc2ccc(O)c(CN(C)C)c12` were, in that order, 0.909 and 9.15% (inactive).
The matching figures for `CC(C)NC(=O)c1ccc(CNC(=O)OCC(F)(F)F)cc1`: 1.05 and -5.05% (inactive).
Regarding `Cc1cccc(NC(=S)NCCN(C2CCCCC2)C2CCCC2)c1`, the activation factor is 1.23 and the activity change, negative = activation is -23.1% (inactive).
The matching figures for `S=C(NCc1ccc(Cl)cc1Cl)NC1CCCCC1`: 1.93 and -93% (active).
Regarding `COc1cccc(CNC(=O)c2ccc(NC(=O)C3CCCO3)cc2)c1` (configuration not stated), the activation factor came out at 0.932 and the activity change, negative = activation is 6.8% (inactive).
The matching figures for `Cc1cc(=O)n(CCO)c(O)c1C#N`: 1.02 and -1.65% (inactive).
The matching figures for `CC1CCN(C(c2cccs2)c2nnnn2Cc2ccccc2)CC1` (configuration not stated): 0.984 and 1.65% (inactive).
The matching figures for `CC(C)c1ccc(N(CC(=O)Nc2ccc(S(=O)(=O)N3CCOCC3)cc2)S(C)(=O)=O)cc1`: 1.12 and -12.1% (inactive).
Turning to `CCC(C)(C)NC(=O)C(c1ccccc1)N(C(=O)c1csnn1)C1CC1` (configuration not stated), the activation factor amounted to 0.99 and the activity change, negative = activation is 1% (inactive).
For the compound `O=C(NCC1CCN(Cc2ccccc2F)CC1)Nc1cccc(Br)c1`, the activation factor is 2.05 and the activity change, negative = activation is -105% (active).
Take `CC1CN(c2nc3c(c(=O)n(Cc4ccc(Cl)c(Cl)c4)c(=O)n3C)n2C)CC(C)O1` (configuration not stated): the activation factor was determined as 1.01 and the activity change, negative = activation is -0.8% (inactive).
`CCN(Cc1cc2ccccc2[nH]c1=O)S(=O)(=O)c1ccccc1`: the activation factor turned out to be 1.02 and the activity change, negative = activation is -1.85% (inactive).
In the case of `CCOP(=O)(OCC)C(NC(=O)Nc1ccc(Cl)cc1)c1ccccc1` (configuration not stated), the activation factor amounted to 1.56 and the activity change, negative = activation is -56.5% (inactive).
On to `C1CN(c2nc3nonc3n3nnnc23)CCO1`, for which the activation factor was 0.972 and the activity change, negative = activation is 2.75% (inactive).
With `CC(C)C(NC(=S)NCc1ccccc1)C(=O)O` (configuration not stated), the activation factor was determined as 0.93 and the activity change, negative = activation is 7% (inactive).
Consider `O=C(NNS(=O)(=O)c1ccc(Cl)cc1)C1CCN(Cc2ccccc2)CC1`, for which the activation factor is 1.1 and the activity change, negative = activation is -9.8% (inactive).
